Values joined by “and” are separate entries in the source; they are usually repeats but may differ in a detail not shown here. Equal values may be shown once. Records with an inconclusive call do not appear. Active and inactive are the calls of the source. Unless noted, calls follow the shape of the dose curve; as a rule, active = well fitted curve in the direction sought with a large enough effect in the repeat runs; inconclusive = weak or mixed curves; inactive = no such curve, though single readings can be large; an effect the other way counts as inactive or inconclusive.
Legend:
[1] = qHTS assay to identify small molecule antagonists of the glucocorticoid receptor (GR) signaling pathway - cell viability counter screen (AID 720693); also: nearly all actives have a fitted effect of over 55% in size
[2] = qHTS assay for identifying genotoxic compounds that show differential cytotoxicity against isogenic chicken DT40 cell lines with known DNA damage response pathways - wild type cell line (AID 743012); also: nearly all actives have a fitted effect of over 60% in size; also: potency is read from the fitted curve at half-maximal effect
Outline: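 First, wild type DT40 cells were plated at 300 per well and equilibrated about 0.5 h at 37 C/5% CO2. Next, compounds in DMSO were added and exposure lasted 40 h. Finally, CellTiter-Glo was added for 30 min at room temperature and luminescence recorded.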

[3] = qHTS assay for identifying genotoxic compounds that show differential cytotoxicity against isogenic chicken DT40 cell lines with known DNA damage response pathways - Rev3 mutant cell line (AID 743014); also: nearly all actives have a fitted effect of over 55% in size; also: potency is read from the fitted curve at half-maximal effect
[4] = qHTS assay for identifying genotoxic compounds that show differential cytotoxicity against isogenic chicken DT40 cell lines with known DNA damage response pathways - Rad54/Ku70 mutant cell line (AID 743015); also: nearly all actives have a fitted effect of over 60% in size; also: potency is read from the fitted curve at half-maximal effect
[5] = qHTS assay to identify small molecule antagonists of the androgen receptor (AR) signaling pathway - cell viability counter screen (AID 743033; also: nearly all actives have a fitted effect of over 45% in size)
[6] = target: Androgen receptor (Homo sapiens) (UniProt P10275); experiment: qHTS assay to identify small molecule antagonists of the androgen receptor (AR) signaling pathway (AID 743035; active = well fitted inhibition curve with a large enough effect in the signal ratio in the repeat runs, not every such curve was filed as active; the % refers to the signal ratio)
Outline: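 Beta-lactamase FRET read (2 h RT incubation with LiveBLAzer B/G) following 16 h of compound plus R1881 treatment of AR-UAS-bla HEK293 cells, which had been pre-incubated 4 h at 37C.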

[7] = target: Androgen receptor (Homo sapiens) (UniProt P10275); experiment: qHTS assay to identify small molecule agonists of the androgen receptor (AR) signaling pathway using the MDA cell line (AID 743040; also: nearly all actives have a fitted effect of over 20% in size; also: potency is read from the fitted curve at half-maximal effect)
Outline: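 Cells plated, 5 h at 37C/0% CO2; compound or DMSO pinned; 16 h at 37C; ONE-Glo added; luminescence measured after 30 min at room temperature. Reporter line: MDA-kb2 with MMTV-luciferase responsive to AR and GR.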

[8] = qHTS assay to identify small molecule antagonists of the androgen receptor (AR) signaling pathway using the MDA cell line - cell viability counter screen (AID 743041; also: nearly all actives have a fitted effect of over 45% in size)
Outline: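 Cells were plated at 3,000 per well and left 5 h. Compounds in DMSO were then pinned in, followed by R1881. After 16 h at 37C, CellTiter-Fluor fluorescence gave viability.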

[9] = target: Androgen receptor (Homo sapiens) (UniProt P10275); experiment: qHTS assay to identify small molecule antagonists of the androgen receptor (AR) signaling pathway using the MDA cell line (AID 743042; also: nearly all actives have a fitted effect of over 55% in size; also: potency is read from the fitted curve at half-maximal effect)
Outline: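 Antagonist mode: compounds plus R1881 agonist added to MDA-kb2 AR-luc cells, incubated 16 h at 37C. Luciferase reporter luminescence quantified, with multiplexed CellTiter-Fluor readout for cell viability.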

[10] = target: Androgen receptor (Homo sapiens) (UniProt P10275); experiment: qHTS assay to identify small molecule agonists of the androgen receptor (AR) signaling pathway (AID 743036; active = well fitted activation curve with a large enough effect in the signal ratio in the repeat runs, with a control signal flat, not every such curve was filed as active; the % refers to the signal ratio)
Outline: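 Activation was read as beta-lactamase FRET signal from LiveBLAzer B/G substrate, added for 2 h at room temperature. Before that, GeneBLAzer AR-UAS-bla GripTite (HEK293) cells had 16 h compound exposure at 37C.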
% is scaled to controls: 0 for no effect and ±100 for the full control effect.

Androgen receptor (Homo sapiens), sequence (P10275 whole entry, looked up): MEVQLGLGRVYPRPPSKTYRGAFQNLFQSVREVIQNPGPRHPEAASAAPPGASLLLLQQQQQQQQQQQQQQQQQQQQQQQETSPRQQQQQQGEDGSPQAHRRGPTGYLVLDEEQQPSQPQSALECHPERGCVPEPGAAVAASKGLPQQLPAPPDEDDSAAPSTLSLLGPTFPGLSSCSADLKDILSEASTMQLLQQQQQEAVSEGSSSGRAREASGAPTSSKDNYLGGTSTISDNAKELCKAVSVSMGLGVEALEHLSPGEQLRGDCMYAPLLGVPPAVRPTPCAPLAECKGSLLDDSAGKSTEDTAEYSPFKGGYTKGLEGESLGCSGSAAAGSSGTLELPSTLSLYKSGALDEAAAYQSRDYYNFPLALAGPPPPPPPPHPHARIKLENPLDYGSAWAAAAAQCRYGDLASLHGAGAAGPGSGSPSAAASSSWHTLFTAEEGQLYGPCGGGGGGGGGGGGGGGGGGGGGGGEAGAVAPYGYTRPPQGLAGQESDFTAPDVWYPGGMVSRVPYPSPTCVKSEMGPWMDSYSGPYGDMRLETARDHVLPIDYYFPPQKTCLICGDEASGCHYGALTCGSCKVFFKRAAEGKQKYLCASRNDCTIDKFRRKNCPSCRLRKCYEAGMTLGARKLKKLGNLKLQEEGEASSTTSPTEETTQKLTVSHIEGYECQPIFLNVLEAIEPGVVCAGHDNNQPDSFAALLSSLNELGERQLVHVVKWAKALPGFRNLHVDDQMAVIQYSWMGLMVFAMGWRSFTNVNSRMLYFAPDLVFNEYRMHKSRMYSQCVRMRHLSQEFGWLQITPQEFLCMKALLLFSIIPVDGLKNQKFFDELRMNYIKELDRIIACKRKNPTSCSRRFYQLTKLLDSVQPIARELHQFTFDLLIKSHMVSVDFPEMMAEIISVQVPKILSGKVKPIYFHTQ

CC1(C)C(O)C(C)(C)C1O (stereo unspecified)
inactive: outcome [1] | Potency [2] | Potency [3] | Potency [4] | Potency [5] | outcome [6] | Potency [7] | Potency [8] | Potency [9]

O=Cc1cccc([N+](=O)[O-])c1
inactive: outcome [1] | Potency [2] | Potency [3] | Potency [4] | Potency [5] | Potency [8]

C=C(C)C(=O)OCCCCCCCC(C)C
inactive: outcome [1] | Potency [2] | Potency [3] | Potency [4] | Potency [5] | outcome [6] | outcome [10] | Potency [7] | Potency [8] | Potency [9]

OC1CCCCC1c1ccccc1 (stereo unspecified)
inactive: outcome [1] | Potency [2] | Potency [3] | Potency [4] | Potency [5] | outcome [10] | Potency [7] | Potency [8] | Potency [9]

NC(=O)c1ccc(N)cc1
inactive: outcome [1] | Potency [2] | Potency [3] | Potency [4] | Potency [5] | Potency [8]

Cn1cc(S(C)=O)c(=O)c2ccc(F)cc21 (stereo unspecified)
inactive: outcome [1] | Potency [2] | Potency [3] | Potency [4] | Potency [5] | Potency [8]

Nc1c2c(nc3ccccc13)CCCC2O (stereo unspecified)
inactive: outcome [1] | Potency [2] | Potency [3] | Potency [4] | Potency [5] | Potency [8]

COC(=O)CCSCCC(=O)OC
inactive: outcome [1] | Potency [2] | Potency [3] | Potency [4] | Potency [5] | Potency [8]

Cc1cc(O)cc2c1O[C@](C)(CCC[C@H](C)CCC[C@H](C)CCCC(C)C)CC2
inactive: outcome [1] | Potency [2] | Potency [3] | Potency [4] | Potency [5] | Potency [8]

COC(=O)CC(C)=O
inactive: outcome [1] | Potency [2] | Potency [3] | Potency [4] | Potency [5] | Potency [8]

OCCCC1CCCCC1
inactive: outcome [1] | Potency [2] | Potency [3] | Potency [4] | Potency [5] | Potency [8]

CC(C)(c1ccc(O)cc1)c1ccc(O)cc1
inactive: outcome [1] | Potency [5] | outcome [10] | Potency [7] | Potency [8]
active: Potency [2] 27.3 µM | Potency [3] 67.8 µM and 50.4 µM | Potency [4] 49.2 µM | Potency [9] 59.2 µM

O=C1CC2CC1C1CCCC21 (stereo unspecified)
inactive: outcome [1] | Potency [2] | Potency [3] | Potency [4] | Potency [5] | outcome [6] | outcome [10] | Potency [8] | Potency [9]
active: Potency [7] 54.5 µM

CC(=O)CC(C)C
inactive: outcome [1] | Potency [2] | Potency [3] | Potency [4] | Potency [5] | outcome [6] | outcome [10] | Potency [7] | Potency [8] | Potency [9]

COc1ccccc1OCC(O)CN1CCN(CC(=O)Nc2c(C)cccc2C)CC1 (stereo unspecified)
inactive: outcome [1] | Potency [2] | Potency [3] | Potency [4] | Potency [5] | Potency [8]

O=C(CCCN1CCC(O)(c2cccc(C(F)(F)F)c2)CC1)c1ccc(F)cc1
active: Potency [2] 10.6 µM | Potency [3] 11.9 µM | Potency [4] 11.9 µM
inactive: outcome [1] | Potency [5]

CCCCCOC(=O)CCCCC
inactive: outcome [1] | Potency [2] | Potency [3] | Potency [4] | Potency [5] | Potency [8]

N=C(N)c1ccc(OCCCOc2ccc(C(=N)N)cc2)cc1
active: Potency [2] 4.22 µM | Potency [3] 8.41 µM | Potency [4] 5.96 µM
inactive: outcome [1] | Potency [5] | Potency [8]

CC(C)(O)C(=O)c1ccccc1
inactive: outcome [1] | Potency [2] | Potency [3] | Potency [4] | Potency [5] | outcome [6] | outcome [10] | Potency [7] | Potency [8] | Potency [9]

O=C(O)c1ccccc1OP(=O)(O)O
inactive: outcome [1] | Potency [2] | Potency [3] | Potency [4] | Potency [5] | Potency [8]

O=C(O)COc1nn(Cc2ccccc2)c2ccccc12
inactive: outcome [1] | Potency [2] | Potency [3] | Potency [4] | Potency [5] | outcome [6] | Potency [7] | Potency [8] | Potency [9]

OC(CCN1CCCCC1)(c1ccccc1)C1CC2C=CC1C2 (stereo unspecified)
active: Potency [2] 7.5 µM and 9.44 µM | Potency [3] 15 µM and 13.3 µM | Potency [4] 23.7 µM and 21.1 µM
inactive: outcome [1] | Potency [5]

CC(C)c1cc2c(cc1S(=O)(=O)O)[C@@]1(C)CCC[C@@](C)(C(=O)O)[C@@H]1CC2
inactive: outcome [1] | Potency [2] | Potency [3] | Potency [4] | Potency [5] | Potency [8]

CC[N+](C)(C)c1cccc(O)c1
inactive: outcome [1] | Potency [2] | Potency [3] | Potency [4] | Potency [5] | Potency [8]

ClC(Cl)(Br)Br
inactive: outcome [1] | Potency [2] | Potency [3] | Potency [4] | Potency [5] | outcome [6] | outcome [10] | Potency [7] | Potency [8] | Potency [9]

O=S(O)CO
inactive: outcome [1] | Potency [2] | Potency [3] | Potency [4] | Potency [5] | outcome [6] | Potency [7] | Potency [8] | Potency [9]

COC(=O)c1cc(C(=O)OC)cc(S(=O)(=O)O)c1
inactive: outcome [1] | Potency [2] | Potency [3] | Potency [4] | Potency [5] | Potency [8]

C1OCOCO1
inactive: outcome [1] | Potency [2] | Potency [3] | Potency [4] | Potency [5] | Potency [8]

CCCCNC(=O)NCCCC
inactive: outcome [1] | Potency [2] | Potency [3] | Potency [4] | Potency [5] | outcome [6] | Potency [7] | Potency [8] | Potency [9]

CCOC(=O)CCC(C)=O
inactive: outcome [1] | Potency [2] | Potency [3] | Potency [4] | Potency [5] | Potency [8]

NC(=O)COCCN1CCN(C(c2ccccc2)c2ccc(Cl)cc2)CC1 (stereo unspecified)
inactive: outcome [1] | Potency [5] | outcome [6] | Potency [7] | Potency [8] | Potency [9]
active: Potency [2] 33.5 µM | Potency [3] 8.41 µM | Potency [4] 26.6 µM

CCOC(=O)c1ccc(C)cc1
inactive: outcome [1] | Potency [2] | Potency [3] | Potency [4] | Potency [5] | Potency [8]

COc1ccc2c(c1)c(CC(=O)OCC(=O)O)c(C)n2C(=O)c1ccc(Cl)cc1
inactive: outcome [1] | Potency [2] | Potency [3] | Potency [4] | Potency [5] | outcome [6] | Potency [7] | Potency [8] | Potency [9]

CC(C(=O)O)c1ccc(CC2CCCC2=O)cc1 (stereo unspecified)
inactive: outcome [1] | Potency [2] | Potency [3] | Potency [4] | Potency [5] | Potency [8]

CCOC(C)(C)C
inactive: outcome [1] | Potency [2] | Potency [3] | Potency [4] | Potency [5] | Potency [8]

Cc1c(O)cccc1O
inactive: outcome [1] | Potency [2] | Potency [3] | Potency [4] | Potency [5] | Potency [8]

C=COCC1CCC(CO)CC1 (stereo unspecified)
inactive: outcome [1] | Potency [2] | Potency [3] | Potency [4] | Potency [5] | Potency [8]

CC(C)OC(=O)c1ccccc1
inactive: outcome [1] | Potency [2] | Potency [3] | Potency [4] | Potency [5] | Potency [8]

O=C(O)Cc1ccc(CCNS(=O)(=O)c2ccc(Cl)cc2)cc1
inactive: outcome [1] | Potency [2] | Potency [3] | Potency [4] | Potency [5] | Potency [8]

C[C@](N)(Cc1ccc(O)cc1)C(=O)O
inactive: outcome [1] | Potency [2] | Potency [3] | Potency [4] | Potency [5] | Potency [8]

Cc1ccc(C#N)cc1
inactive: outcome [1] | Potency [2] | Potency [3] | Potency [4] | Potency [5] | Potency [8]

c1cnc(N2CCN(Cc3ccc4c(c3)OCO4)CC2)nc1
inactive: outcome [1] | Potency [2] | Potency [3] | Potency [4] | Potency [5] | Potency [8]

CCC(C)C1CCCCC1=O (stereo unspecified)
inactive: outcome [1] | Potency [2] | Potency [3] | Potency [4] | Potency [5] | Potency [8]

CCC(C)S (stereo unspecified)
inactive: viability change, negative = cytotoxic [1] -1.32% [at 3.15 µM] | activity change, negative = cytotoxicity [2] 25.1% [at 3.82 µM] | activity, negative = cytotoxicity [3] -7.66% [at 3.82 µM] | activity change, negative = cytotoxicity [4] 19.5% [at 3.83 µM] | activity change, negative = cytotoxicity [5] 6.76% [at 3.15 µM] | viability change, negative = cytotoxic [8] 8.95% [at 3.79 µM]

Cc1nc2c([nH]1)c(=O)n(C)c(=O)n2Cc1ccco1
inactive: outcome [1] | Potency [2] | Potency [3] | Potency [4] | Potency [5] | Potency [8]

Nc1ccccc1S(=O)(=O)O
inactive: outcome [1] | Potency [2] | Potency [3] | Potency [4] | Potency [5] | Potency [8]

O=c1cc(CO)occ1O
inactive: outcome [1] | Potency [2] | Potency [3] | Potency [4] | Potency [5] | Potency [8]

C=C[Si](OC(=C)C)(OC(=C)C)OC(=C)C
inactive: outcome [1] | Potency [2] | Potency [3] | Potency [4] | Potency [5] | Potency [8]

COC(C)(C)CCCC(C)CC=O (stereo unspecified)
inactive: outcome [1] | Potency [2] | Potency [3] | Potency [4] | Potency [5] | Potency [8]

O=C1OC(=O)C2CCCCC12 (stereo unspecified)
inactive: outcome [1] | Potency [2] | Potency [3] | Potency [4] | Potency [5] | Potency [8]

CCCCOCCOCCOCCCC
inactive: outcome [1] | Potency [2] | Potency [3] | Potency [4] | Potency [5] | Potency [8]

CC1=CC(C)C(C=O)CC1 (stereo unspecified)
inactive: outcome [1] | Potency [2] | Potency [3] | Potency [4] | Potency [5] | Potency [8]

O=[N+]([O-])c1ccc(F)cc1F
inactive: outcome [1] | Potency [2] | Potency [3] | Potency [4] | Potency [5] | Potency [8]

Cc1cccc(C)c1NC(=O)C(C)N (stereo unspecified)
inactive: outcome [1] | Potency [2] | Potency [3] | Potency [4] | Potency [5] | Potency [8]
